Assay outcomes as filed in PubChem BioAssay.
Sampled rows, rich in hits. Any-hit rate of the full collection: about 2.4%.
APOBEC3G inh: APOBEC3G DNA deaminase inhibitors, primary screen, biochemical, fluorescence, single-stranded DNA substrate, uHTS | DNA dC->dU-editing enzyme APOBEC-3G (Homo sapiens), Q9HC16 | inhibition, % at 20 µM | recombinant A3G, ssDNA deamination FAM/TAMRA fluorescence | 330,000 tested, 0.28% active | AID 493012, 2011;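 active means inhibition of at least 40% at 20 µM, with no more than 30% in the related APOBEC3A deaminase screen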
ADAM10 inh: human ADAM10 inhibitors, primary screen, biochemical, QFRET, HTS; recombinant ADAM10, EDANS/DABCYL FRET peptide cleavage, 3 h; inhibition, % at 7 µM; 370,000 tested, 0.62% active; AID 720582, 2013;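 active means inhibition above a per-campaign cutoff equal to the mean of compounds falling between control-based bounds plus 3 SD, cut at about 20% in these data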
APOBEC3A inh: APOBEC3A ssDNA deaminase inhibitors, primary screen, selectivity assay for APOBEC3G inhibitor project, biochemical, FAM/TAMRA oligo cleavage fluorescence | 330,000 tested, 0.41% active | DNA dC->dU-editing enzyme APOBEC-3A (Homo sapiens), P31941 | inhibition, % at 20 µM | recombinant A3A, FAM/TAMRA ssDNA deamination fluorescence;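 active means at least 40% inhibition at 20 µM here, with at most 30% in a related deaminase screen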
NRP1-CendR mod: modulators of CendR peptide binding to NRP-1, primary screen, biochemical, fluorescence polarization, uHTS | 360,000 tested, 0.85% active | inhibition, % at 25 µM | FAM-RPARPAR peptide binding to NRP-1;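 active means inhibition or corrected inhibition above about 18%, plus a signal ratio from 0.5 to 1.5, limit read from the data, passing the limit was not always enough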
ADAM17 inh: ADAM17 inhibitors, primary screen, biochemical, QFRET. Disintegrin and metalloproteinase domain-containing protein 17 (Homo sapiens), P78536. recombinant ADAM17, EDANS/DABCYL FRET peptide cleavage. inhibition, % at 6.95 µM. 370,000 tested, 0.83% active. AID 720648, 2013;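 active means inhibition above the mean of compounds lying between control limits plus 3 SD, set per campaign, cut at about 8.5% in these data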
Target sequence (P78536 215-824 limits assumed): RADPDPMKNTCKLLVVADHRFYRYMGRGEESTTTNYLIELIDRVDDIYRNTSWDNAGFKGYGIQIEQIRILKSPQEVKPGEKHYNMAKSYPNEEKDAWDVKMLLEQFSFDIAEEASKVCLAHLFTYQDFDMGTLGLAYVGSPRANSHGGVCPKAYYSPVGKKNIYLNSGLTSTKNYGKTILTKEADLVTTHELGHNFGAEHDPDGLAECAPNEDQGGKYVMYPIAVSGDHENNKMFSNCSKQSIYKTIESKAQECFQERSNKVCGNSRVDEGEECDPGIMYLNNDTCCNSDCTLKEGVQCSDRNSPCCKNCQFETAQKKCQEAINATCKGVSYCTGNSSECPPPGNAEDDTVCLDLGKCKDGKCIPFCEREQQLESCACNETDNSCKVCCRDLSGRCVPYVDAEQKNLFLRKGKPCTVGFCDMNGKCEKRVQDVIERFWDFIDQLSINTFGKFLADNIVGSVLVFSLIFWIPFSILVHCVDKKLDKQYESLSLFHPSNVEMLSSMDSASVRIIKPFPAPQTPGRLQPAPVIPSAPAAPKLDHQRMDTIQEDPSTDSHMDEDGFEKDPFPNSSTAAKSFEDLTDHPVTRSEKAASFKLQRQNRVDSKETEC
ADAM10 confirm: human ADAM10 inhibitors, confirmation, biochemical, QFRET, triplicate; shares compounds with ADAM10 inh; inhibition, % at 6.95 µM; 2,100 tested, 1% active; ADAM10 QFRET peptide cleavage, EDANS fluorescence; AID 743208, 2013;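 active means inhibition above about 20% chosen separately for each screening run, limit read from the data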
ADAM17 ctr: ADAM17 inhibitors, counter-screen for ADAM10 exosite inhibitor project, biochemical, QFRET, high throughput; 2,100 tested, 0.5% active; shares compounds with ADAM10 inh; AID 743214, 2013; inhibition, % at 6.95 µM; ADAM17 QFRET peptide cleavage, EDANS fluorescence;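 active means mean triplicate inhibition above the solvent-only control wells' mean plus 3 SD, cut at about 12% in these data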
ADAM10 ctr: ADAM10 inhibitors, counter-screen for ADAM17 exosite inhibitor project, biochemical, FRET, human ADAM10 | shares compounds with ADAM17 inh | recombinant ADAM10, EDANS/DABCYL FRET peptide cleavage, 3 h | inhibition, % at 6.95 µM | 2,900 tested, 47% active;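 active means mean inhibition over the triplicate runs exceeds the activity threshold set in the earlier primary screen, cut at about 20% in these data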
ADAM17 confirm: ADAM17 inhibitors, hit retest, confirmation, biochemical, QFRET peptide cleavage; shares compounds with ADAM17 inh; recombinant ADAM17, EDANS/DABCYL QFRET peptide cleavage; inhibition, % at 6.95 µM; 2,900 tested, 65% active; AID 743257, 2014;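 active means mean inhibition across replicates above the hit cutoff set in the primary screen, cut at about 8.5% in these data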
A number is an active result; . = inactive; / = not tested or not shown.

SMILES | APOBEC3G inh | ADAM10 inh | APOBEC3A inh | NRP1-CendR mod | ADAM17 inh | ADAM10 confirm | ADAM17 ctr | ADAM10 ctr | ADAM17 confirm
O=C(CSc1nnc(CNc2ccc(F)cc2)o1)N1CCN(C(=O)c2ccco2)CC1 | . | . | . | . | . | / | / | / | /
Cc1ccc(OCC(=O)NNC(=O)C2CCN(c3ncnc4sc(C)c(C)c34)CC2)cc1 | . | . | . | . | . | / | / | / | /
C[C@@H]1CN(C(=O)OC(C)(C)C)CCN1c1ccc(N2CCN(Cc3ccccc3)[C@@H](C)C2)c(C#N)c1 | / | . | / | / | . | / | / | / | /
O=C(Cc1noc2ccccc12)NNC(=S)Nc1ccccc1 | . | 20.5 | . | . | . | . | . | / | /
CC(OP(=O)(O)C(NC(=O)[C@H](Cc1ccc(O)cc1)NC(=O)OC(C)(C)C)C(C)C)C(=O)O (some centres undefined) | / | . | / | / | . | / | / | / | /
N#Cc1ccc(OCCCN2CCC(C(O)(c3ccccc3)c3ccccc3)CC2)cc1 | / | . | / | / | . | / | / | / | /
CCCCC(=O)NC(=S)Nc1ccc(S(=O)(=O)N2CCCC2)cc1 | . | 72.0 | . | . | . | . | . | / | /
CCCOc1ccc(C(=O)CCC(=O)OCC(=O)N2CCN(S(=O)(=O)c3ccc(C)cc3C)CC2)cc1 | / | 20.8 | / | . | . | . | . | / | /
COc1ccccc1Nc1ccc(NC(=O)c2cccc([N+](=O)[O-])c2C)cc1 | . | 35 | . | . | . | . | . | / | /
Cc1cc(=O)[nH]c(SCC(=O)Nc2cccc(Cl)c2F)n1 | / | . | / | / | . | / | / | / | /
CCc1c(-c2ccccc2F)ncn1Cc1cccc(-c2ccccc2)c1 | / | . | / | . | . | / | / | / | /
COC(=O)[C@]12C[C@H](CC(=O)NCc3cccc4ccccc34)C(=O)N(Cc3ccco3)C1=C[C@H](COCc1ccccc1)O[C@@H]2C | / | 22 | / | / | . | . | . | / | /
OC(c1ccc(F)c(F)c1)c1nc(-c2ccc(F)c(Cl)c2)cs1 (centres undefined) | / | 21.9 | / | . | 8.9 | . | . | 35.9 | 15.7
Nc1[nH]c2cc(C(F)(F)F)ccc2c1C(=O)N1CCN(CCc2ccccc2)CC1 | / | . | / | / | . | / | / | / | /
Cc1sc2ncnc(N3CCC(C(=O)NNC(=O)COc4ccccc4Cl)CC3)c2c1C | . | 26 | . | . | . | . | . | / | /
Cc1ccc(NC(=S)NNC(=O)c2c(Cl)c(C)nn2C)cc1 | . | . | . | . | . | / | / | / | /
Cc1cc(Cl)ccc1NC(=S)NCCc1ccc(Cl)cc1 | . | 25 | . | . | 9.8 | . | . | . | .
O=C(Nc1ccc(OC(F)F)c(Cl)c1)C(c1ccccc1)c1ccccc1 | . | 27.6 | . | . | 14.3 | . | . | / | /
CCOc1ccc(CC(=O)NNC(=S)Nc2ccccc2)cc1Br | . | 20.5 | . | . | . | . | . | / | /
